Bioassay records as filed in PubChem.
KDM5B inh – inhibitors of human KDM5B histone demethylase. Q9UGL1. KDM5B demethylase, FDH-coupled NADH fluorescence (FDH is formaldehyde dehydrogenase). Potency, µM (doses to about 57.7 µM), most hits filed as inhibitors. 2.6% of 220,000 active. AID 1347165; active means well fitted inhibition curve with a large enough effect; further: 0% is about no effect; nearly all actives have a fitted effect of over 70% in size
Target sequence (Q9UGL1 whole entry, looked up): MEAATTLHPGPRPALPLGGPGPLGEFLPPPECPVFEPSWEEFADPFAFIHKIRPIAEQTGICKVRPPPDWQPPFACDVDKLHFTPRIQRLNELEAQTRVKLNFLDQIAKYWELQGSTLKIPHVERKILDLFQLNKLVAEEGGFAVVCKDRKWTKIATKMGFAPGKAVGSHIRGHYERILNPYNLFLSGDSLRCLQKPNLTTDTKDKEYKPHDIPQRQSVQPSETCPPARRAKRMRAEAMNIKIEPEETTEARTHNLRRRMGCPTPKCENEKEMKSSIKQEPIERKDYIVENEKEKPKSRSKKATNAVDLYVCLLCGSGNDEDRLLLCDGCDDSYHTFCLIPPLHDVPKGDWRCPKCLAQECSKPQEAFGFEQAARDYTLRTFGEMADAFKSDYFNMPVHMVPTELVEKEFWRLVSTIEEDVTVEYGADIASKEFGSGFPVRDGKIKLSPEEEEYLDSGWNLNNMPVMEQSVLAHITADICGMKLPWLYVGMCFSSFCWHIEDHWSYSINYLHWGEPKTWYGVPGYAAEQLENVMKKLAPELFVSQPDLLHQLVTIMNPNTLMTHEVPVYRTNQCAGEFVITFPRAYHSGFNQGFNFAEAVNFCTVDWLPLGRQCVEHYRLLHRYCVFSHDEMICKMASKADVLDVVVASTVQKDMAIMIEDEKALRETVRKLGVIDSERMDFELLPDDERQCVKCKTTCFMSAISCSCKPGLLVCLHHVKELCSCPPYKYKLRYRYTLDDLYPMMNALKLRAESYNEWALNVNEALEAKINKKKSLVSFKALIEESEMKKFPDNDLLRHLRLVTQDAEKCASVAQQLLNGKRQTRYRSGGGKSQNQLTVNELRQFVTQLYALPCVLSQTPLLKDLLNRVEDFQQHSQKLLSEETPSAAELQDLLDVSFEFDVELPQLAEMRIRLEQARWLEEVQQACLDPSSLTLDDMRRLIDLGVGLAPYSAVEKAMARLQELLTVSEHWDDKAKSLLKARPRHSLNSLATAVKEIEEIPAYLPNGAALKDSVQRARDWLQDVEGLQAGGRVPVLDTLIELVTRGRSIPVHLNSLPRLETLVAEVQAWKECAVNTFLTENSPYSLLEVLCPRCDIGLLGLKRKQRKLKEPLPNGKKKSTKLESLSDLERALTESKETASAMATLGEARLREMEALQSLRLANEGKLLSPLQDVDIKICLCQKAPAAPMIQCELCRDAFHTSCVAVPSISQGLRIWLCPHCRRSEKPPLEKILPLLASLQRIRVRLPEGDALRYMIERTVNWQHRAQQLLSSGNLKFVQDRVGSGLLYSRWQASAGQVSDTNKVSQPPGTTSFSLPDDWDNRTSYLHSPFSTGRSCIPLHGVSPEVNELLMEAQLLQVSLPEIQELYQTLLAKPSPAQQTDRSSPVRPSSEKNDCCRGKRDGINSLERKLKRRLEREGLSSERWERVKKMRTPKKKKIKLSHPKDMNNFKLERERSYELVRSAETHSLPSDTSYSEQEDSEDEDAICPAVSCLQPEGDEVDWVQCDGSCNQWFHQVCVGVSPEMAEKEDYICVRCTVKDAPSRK
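KDM5BΔAP (200 nM final) in 50 mM HEPES pH 7.5, 0.01% Tween-20 was preincubated 10 min at RT with compound over a concentration range. Substrate mix (H3K4me3 12.5 µM, α-KG 25 µM, Fe²⁺, ascorbate, NAD⁺, FDH) was added, and NADH fluorescence change over 30 min gave dose-response curves.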
Starred values were filed as active, the others as inactive; i = inactive. The sample as a whole holds a higher share of hits than the screen did. Potency means the concentration at half of the fitted maximal effect.

SMILES | KDM5B inh
Cc1nc(N2CCCC2)c2c(C(=O)NCc3ccco3)c(C)oc2n1 | i
COc1ccc(/C=N/O)c(OC)c1 | i
CN[C@@H](CC(C)C)c1nc(-c2cccnn2)no1 | i
O=C1NC2(CCN(Cc3ccc(C(F)(F)F)cc3)CC2)COc2ccccc21 | i
COCCN1C(=O)C(CC(=O)NCCCn2cccn2)=C2CCCCC21 (configuration not stated) | i
O=C(OCc1ccc(F)cc1)C(c1ccccc1)N1CCC(O)CC1 (configuration not stated) | i
CCn1nccc1C(=O)N1CCC(Nc2nccnc2OC)CC1 | 28.2µM*
NC(=O)c1ccc(NC(=O)C[C@H]2NC(=O)c3ccccc3NC2=O)cc1 | i
COc1cccc(C(=O)NCC2(COc3cccc(C)n3)C[C@@H](O)[C@@H](O)C2)c1 (some centres not stated) | i
CC(C)CCN1CCOc2cc(C(=O)NCc3cccs3)ccc2C1 | i
CCCc1cc(C(=O)N[C@H](c2ccccn2)C2CC(O)C2)cs1 (some centres not stated) | i
CNC1CCc2nnc(C)n2CC1 (configuration not stated) | i
Cc1ccc(N2CC(c3nc4ccccc4n3C)CC2=O)cc1 (configuration not stated) | i
CN1[C@@H](CCC(=O)N2CCN(c3ccccc3)CC2)CNC(=O)[C@@H]2[C@H]1CCN2CC(C)(C)C | i
CN1[C@@H](CCC(=O)N2CCN(c3ccccn3)CC2)CNC(=O)[C@@H]2[C@H]1CCN2Cc1ccc(CO)o1 | 31.6µM*
O=C(O)/C=C/c1ccc(Br)s1 | i
O=C(COc1ncnc2ccc(Br)cc12)Nc1ccc(F)cc1 | i
CCCn1c(SCc2cc(=O)oc3cc(C)c(C(C)C)cc23)n[nH]c1=O | i
CCO[C@H]1CN(Cc2cnc(SCc3ccccc3)nc2)C[C@@H]1O | i
Cc1ccc2nc(-c3cccnc3)cc(C(=O)O)c2c1 | i
Cc1cc(C(F)(F)F)nc(CCNC(=O)C2CC3(CCNCC3)CN2)n1 (configuration not stated) | i
CCCNC(=O)C12CC3CC(C1)CC(c1ccccc1)(C3)C2 | i
Cc1nc(CNCc2cccc(NC(=O)c3cccc(F)c3)c2)cs1 | i
Cc1cc(=O)oc2c(C)c(OCC(=O)NCc3ccc(S(N)(=O)=O)cc3)ccc12 | i
COCCN1C(=O)[C@@H]2C[C@@H](CN2Cc2ccccc2Cl)Oc2ccccc21 | i
SMILES | KDM5B inh
Cc1nc(Nc2ccccc2F)sc1C(=O)Nc1ccccc1 | i
COC[C@@H]1CN(Cc2cn(C)nc2C)C[C@H]1c1ccncc1 | i
CCCNC(=O)NCCc1noc(-c2cccnc2)n1 | i
N#C/C(=C\c1ccccc1OC(=O)c1cccc2ccccc12)C(=O)Nc1ccccc1C(F)(F)F | i
COc1cccc2sc(NC(=O)c3ccc4c(c3)OCCN(C3CCC3)C4)nc12 | 35.5µM*
COCCN1CCOc2nc(-c3cccc(OC(F)(F)F)c3)ncc2C1=O | i
c1cc(-c2ccnc3nc(CCC4CCCC4)nn23)ccn1 | 28.2µM*
O=C(c1cc(-c2cccs2)[nH]n1)N1CCc2c(nc3cc(-c4ccccc4)[nH]n3c2=O)C1 | 31.6µM*
CC(C)C(=O)N1Cc2ccccc2CC2(CCCCN2Cc2ccncc2)C1 (configuration not stated) | i
CC(=O)N1CCC(Cc2ccc(C(N)=O)cc2)CC1 | i
Cc1ncsc1CN1CC(N(CC(C)C)C2CCOCC2)C1 | i
O=C(c1ccccc1)N1C[C@@H](F)[C@@H](OCc2nc3ccc(C(F)(F)F)cc3[nH]2)C1 | i
CC1CCC(NC(=O)c2ccccc2S(C)(=O)=O)CC1 (configuration not stated) | i
CN(Cc1ccc(-c2ccccc2)cc1)C(=O)c1ccc(F)cc1 | i
CC(NC(=O)CN1CSCC1=O)c1ccccc1Cl (configuration not stated) | i
Cc1oc(-c2ccccc2)nc1CC(=O)N1CCC(N2CCCCC2)CC1 | i
COCc1ccccc1-c1nccc2c(=O)cc(-c3cnn(C)c3)oc12 | 35.5µM*
Cc1ccsc1C(=O)N1CCc2nnc([C@@H]3C[C@@H](O)CN3C(C)C)n2CC1 | i
COc1cc(C(=O)NCc2nc(C)cs2)ccc1OC1CCN(C(C)=O)CC1 | i
O=C(NCc1ccc(Cl)cc1)c1ccc2oc(=O)n(Cc3ccccc3)c2c1 | i
CCCN(Cc1nccn1C)C(=O)c1cn(Cc2ccc(F)cc2)nn1 | i
COCCNC(=O)c1ccc2c(c1)N(C)C(CC(=O)NCC(C)(C)C)CO2 (configuration not stated) | 28.2µM*
Cc1ccccc1-c1ccc2c(n1)CN(CCOc1ccccc1)C(=O)CO2 | i
O=C(NCc1ccc2c(c1)CCN2C(=O)c1ccncc1)c1ccc(Cl)cc1 | i
COc1ccc(CC(=O)N2CCCN(c3cc(-c4ccccc4)[nH]n3)CC2)cc1 | 22.4µM*
SMILES | KDM5B inh
Cc1noc(C)c1-c1cc(-c2cccc(CO)c2)cn2cncc12 | 35.5µM*
COc1ccc(Nc2nc(CSc3nnc4n3CCCCC4)cs2)cc1 | i
CC(O)c1cc2n(n1)CCN(C1CCN(C(=O)c3cnccn3)CC1)C2 (configuration not stated) | i
CCN1CCCC1CNC(=O)CSCc1cccc(C)c1 (configuration not stated) | i
O=C(N[C@@H]1CN(CC2CC2)C[C@H]1CO)c1ccccc1 | i
O=C1CN(C(=O)CCc2ncc(-c3ccccc3)o2)CCN1 | i
COC[C@@H]1CNC[C@H]1c1nc(C2CC2)no1 | i
CC(OC(=O)c1nn(C)c(=O)c2ccccc12)C(=O)c1c[nH]c2ccccc12 (configuration not stated) | i
O=C(c1ccc(F)cc1)N1CCC2(CC1)CN[S+](=O)([O-])c1ccccc1N2 | i
CC(NC(=O)c1ccc(Cl)cc1)C12CC3CC(CC(C3)C1)C2 (configuration not stated) | i
CN(Cc1ccccc1)C(=O)CCNc1c(-c2cccc(F)c2)nc2cnccn12 | 25.1µM*
C1CCC(COCCc2noc(C3CCCN3)n2)C1 (configuration not stated) | i
CCCn1cc(-c2ccncc2)cc1C(=O)NCc1ccccc1 | i
CCCN1CCC(NC(=O)c2csc(C)c2CC)CC1 | i
CCn1cc(S(=O)(=O)NCC2Cn3cccc3CN2Cc2ccccc2)cn1 (configuration not stated) | 28.2µM*
N#Cc1ccc(CN2C[C@@H]3C[C@H]2C(=O)N(Cc2ccccc2)c2ccccc2O3)cc1 | 28.2µM*
O=C(Nc1cccnc1)c1nc2c(o1)CCN(Cc1cccs1)CC2 | i
O=C(CN1CCN(CC(=O)Nc2ccc(F)cc2)CC1)NCCc1c[nH]c2ccccc12 | i
CCc1cccc2c(C(=O)COC(=O)c3cc(S(=O)(=O)N4CCOCC4)ccc3F)c[nH]c12 | i
CCOC(=O)c1cc(OC(C)C(=O)NC)cc(C(=O)OCC)c1 (configuration not stated) | i
Nc1ccccc1OCCCc1ccccc1 | i
Cc1nnc(-c2cc(-c3ccc(N4CCOCC4)cc3)ccn2)n1Cc1ccccc1 | 20µM*
